Here are results for 8 compounds from PubChem BioAssay (NCI).

Test systems include NCI-H23 lung; NCI-H226 lung; NCI-H322M lung; HOP-62 NSCLC; NCI-H460 lung; NCI-H522 lung; A549/ATCC NSCLC; 786-0 renal; COLO 205 colon; DU-145 prostate; K-562 leukemia; MALME-3M melanoma; MDA-MB-231 breast; RXF 393 renal; SF-268 CNS; SF-295 CNS; SF-539 CNS; UACC-257 melanoma; M14 melanoma; HOP-92 NSCLC.
Holding throughout (assay): NCI-60 one-dose screen, 48 h (100 = growth as untreated, 0 = no growth, -100 = all killed)
Details in all cases: 10 µM unless noted

Compounds without any hit were thinned out: in the full panel of roughly 83,000, 20% have a hit.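 A percent growth of 40 corresponds to 60% growth inhibition; 0 means no net growth; -100 means all cells died. Active threshold: below 10.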 Unmarked numbers belong to inactive results. Calls of active or inactive are those of the source.

For `CC[n+]1ccc(Nc2ccc(NC(=O)c3ccc(Nc4cc[n+](CC)c5ccc([N+](=O)[O-])cc45)cc3)cc2)cc1`, the growth in the assay with NCI-H23 lung is 81.8%; in the assay on NCI-H226 lung, 92.8%; in the assay with NCI-H322M lung it was 96.8%; in the assay on HOP-62 NSCLC, 92.8%; in the assay with NCI-H460 lung it was 77%; in the assay on NCI-H522 lung, 65.7%. For the same compound, the growth was 66.1% in the assay with A549/ATCC NSCLC; 101% with 786-0 renal; 69.8% in the assay with COLO 205 colon; 91.9% in the assay with DU-145 prostate; 48.2% in the assay on K-562 leukemia; 40% with MALME-3M melanoma. The growth in the assay on MDA-MB-231 breast is 114%; with RXF 393 renal, 97.9%; in the assay with SF-268 CNS, 86.1%; with SF-295 CNS it was 59.3%; in the assay on SF-539 CNS, 94.5%; with UACC-257 melanoma, 56.2%. The growth in the assay on M14 melanoma is 83.7%.
Consider `CCCCCC[C@@H](O)C/C=C\CCCCCCCC(=O)OCCOC`, for which the growth is 101% in the assay on NCI-H23 lung; 101% in the assay on NCI-H226 lung; 104% with NCI-H322M lung; 88.9% in the assay on HOP-62 NSCLC; 107% in the assay with NCI-H460 lung; 79.2% in the assay with HOP-92 NSCLC. For the same compound, the growth with A549/ATCC NSCLC was 94.3%; in the assay with COLO 205 colon, 115%; in the assay on DU-145 prostate it was 116%; with K-562 leukemia, 137%; in the assay with MDA-MB-231 breast it was 90%; in the assay on RXF 393 renal, 110%. The growth is 106% with SF-268 CNS, 131% in the assay on SF-295 CNS, 106% with SF-539 CNS and 100% in the assay on UACC-257 melanoma.
On to `O=C1C=CC(=O)N1C1CCCCCCCCCCC1`, for which the growth in the assay with NCI-H23 lung is 89.9%; in the assay on NCI-H226 lung it was 82.9%; in the assay with NCI-H322M lung it was 95.3%; with HOP-62 NSCLC it was 101%; with NCI-H460 lung, 106%; in the assay with NCI-H522 lung, 7.03% (active). Also, the growth in the assay on A549/ATCC NSCLC was 91.6%; in the assay on 786-0 renal, 94.6%; with COLO 205 colon, 52.4%; with DU-145 prostate, 88.1%; in the assay with K-562 leukemia, -2.11% (active); with MALME-3M melanoma, 72.9%. The growth was 99.8% in the assay on MDA-MB-231 breast; 64% in the assay on RXF 393 renal; 100% with SF-268 CNS; 90.8% in the assay with SF-295 CNS; 98.5% in the assay with SF-539 CNS; 66.6% in the assay with UACC-257 melanoma. Further, the growth in the assay on M14 melanoma is 80.8%.
Take `O=C(O)c1cc2c(s1)C(=O)c1sccc1C2=O`: the growth with NCI-H23 lung was -41.9% (active); in the assay on NCI-H226 lung, 103%; with NCI-H322M lung it was 85.9%; in the assay with HOP-62 NSCLC, -89% (active); with NCI-H460 lung it was 104%; in the assay with NCI-H522 lung, -63.4% (active). The growth in the assay on A549/ATCC NSCLC is 28.7%; in the assay on 786-0 renal it was 93.2%; with COLO 205 colon, 104%; in the assay with DU-145 prostate it was -100% (active); with K-562 leukemia, -1.53% (active); with MALME-3M melanoma, -98.9% (active). Besides, the growth with MDA-MB-231 breast is 75%; in the assay on RXF 393 renal it was 34.2%; in the assay on SF-268 CNS it was 45.2%; with SF-295 CNS, 57.4%; with SF-539 CNS it was -66.1% (active); with UACC-257 melanoma, 48.3%. Moreover, the growth in the assay on M14 melanoma was -96.3% (active).
For the compound `COC1=CC(=O)c2c(O)c3c(c(O)c2C1=O)CC(C)(O)OC3` (centres undefined), the growth was -27% (active) in the assay on NCI-H23 lung; 90.1% in the assay with NCI-H226 lung; 5.37% (active) with NCI-H322M lung; 9.06% (active) in the assay with HOP-62 NSCLC; 4.74% (active) with NCI-H460 lung; 14.7% in the assay with NCI-H522 lung. For the same compound, the growth in the assay on A549/ATCC NSCLC was 2.13% (active); with 786-0 renal, 34%; in the assay with COLO 205 colon, -61.7% (active); in the assay on DU-145 prostate, 12.7%; in the assay on K-562 leukemia, 13.4%; with MALME-3M melanoma, -96.6% (active). The growth with MDA-MB-231 breast is 28.3%; in the assay with RXF 393 renal, 11.1%; in the assay on SF-268 CNS it was 18.3%; in the assay on SF-295 CNS it was 5.39% (active); with SF-539 CNS, -2.19% (active); with UACC-257 melanoma, 5.54% (active). For the same compound, in the assay on M14 melanoma, the growth was -52.4% (active).
Regarding `CCN(CC)CC(O)CNc1ccc(NCC2CO2)c2c1C(=O)c1ccccc1C2=O` (centres undefined), the growth is -43% (active) in the assay with NCI-H23 lung; 0.0591% (active) in the assay with NCI-H226 lung; -16.7% (active) in the assay on NCI-H322M lung; -34.9% (active) in the assay on HOP-62 NSCLC; -43.9% (active) in the assay on NCI-H460 lung; -74.1% (active) with NCI-H522 lung. In addition, the growth is 7.32% (active) in the assay on A549/ATCC NSCLC; -21.7% (active) in the assay on 786-0 renal; -40.8% (active) with COLO 205 colon; -19.1% (active) in the assay with DU-145 prostate; -25.6% (active) in the assay with K-562 leukemia; -44.4% (active) in the assay on MALME-3M melanoma. The growth with MDA-MB-231 breast was -2.98% (active); with RXF 393 renal it was 4.29% (active); in the assay with SF-268 CNS it was -7.61% (active); in the assay on SF-295 CNS, 20.4%; with SF-539 CNS it was -39.4% (active); in the assay on UACC-257 melanoma, -2.17% (active). In addition, the growth in the assay with M14 melanoma is -63.1% (active).
Regarding `O=C1C=CC(=O)c2c(O)c(CO)c(CO)c(O)c21`, the growth with NCI-H23 lung is 89.2%; with NCI-H226 lung it was 110%; with NCI-H322M lung it was 119%; with HOP-62 NSCLC it was 109%; in the assay with NCI-H460 lung, 102%; in the assay on NCI-H522 lung, 56.6%. The growth was 99.5% in the assay on A549/ATCC NSCLC; 93.7% with 786-0 renal; 12% with COLO 205 colon; 54.9% in the assay on DU-145 prostate; 91.7% in the assay on K-562 leukemia; 9.33% (active) with MALME-3M melanoma. The growth in the assay with MDA-MB-231 breast is 89.6%; with RXF 393 renal, 98%; in the assay with SF-268 CNS it was 111%; in the assay with SF-295 CNS, 95%; in the assay with SF-539 CNS, 104%; in the assay with UACC-257 melanoma it was 94.4%. In addition, the growth with M14 melanoma is 14%.
As for `CC1(C)CCCC2=C1C(=O)N(SC(Cl)(Cl)Cl)C2=O`, the growth in the assay with NCI-H23 lung was 101%; in the assay on NCI-H226 lung it was 93.6%; in the assay with NCI-H322M lung, 101%; in the assay on HOP-62 NSCLC, 98.2%; in the assay with NCI-H460 lung, 109%; in the assay with NCI-H522 lung, -73.2% (active). For the same compound, the growth in the assay with A549/ATCC NSCLC was 92.6%; with 786-0 renal, 95%; in the assay with COLO 205 colon, 69.8%; in the assay with DU-145 prostate, 102%; with K-562 leukemia, 43.1%; in the assay on MALME-3M melanoma, 75.9%. Besides, the growth in the assay with MDA-MB-231 breast is 95.9%; in the assay on RXF 393 renal it was 90%; with SF-268 CNS, 103%; in the assay with SF-295 CNS it was 84.5%; with SF-539 CNS, 95.9%; in the assay on UACC-257 melanoma it was 97.2%. Further, in the assay with M14 melanoma, the growth was 93.6%.
